Compound activity from PubChem BioAssay.
FEN1 inhibitor – blocks human flap endonuclease 1. P39748. 390,000 tested, 0.35% active. Recombinant FEN1 flap cleavage, fluorescence, 15 min. Potency, µM (top dose mostly 114 µM), for inactives: at the top dose activity change, negative = inhibition, most hits filed as inhibitors. AID 588795; note: potency is the fitted concentration of half-maximal effect; nearly all actives have a fitted effect of over 65% in size
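Recombinant FEN1 (10 nM) was preincubated with pin-transferred compounds for 15 min at room temperature, then flap DNA substrate (50 nM final) was added. Plates were read at 0 and 15 min, and normalized concentration–response data were fitted to a four-parameter Hill equation.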
APE1 inh – blocks human APE1 abasic DNA cleavage. P27695. recombinant APE1, TAMRA/BHQ-2 abasic DNA cleavage fluorescence. Potency, µM (titrated, usually from 65.8 µM), for the others: at the top dose activity change, negative = inhibition, most hits filed as inhibitors. 350,000 tested, 0.35% active;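 note: potency is the fitted concentration of half-maximal effect; plate controls were vehicle for no effect and reference inhibitor for full effect; nearly all actives have a fitted effect of over 55% in size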
Target sequence (P27695 whole entry, looked up): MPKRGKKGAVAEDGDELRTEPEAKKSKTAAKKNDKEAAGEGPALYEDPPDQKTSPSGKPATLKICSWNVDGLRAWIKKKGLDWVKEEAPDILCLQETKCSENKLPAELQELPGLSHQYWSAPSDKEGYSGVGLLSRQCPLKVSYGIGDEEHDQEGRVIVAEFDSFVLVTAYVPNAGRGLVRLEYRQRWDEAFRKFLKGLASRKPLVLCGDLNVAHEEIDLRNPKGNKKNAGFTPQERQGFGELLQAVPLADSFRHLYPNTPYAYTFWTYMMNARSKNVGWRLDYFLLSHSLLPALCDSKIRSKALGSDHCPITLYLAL
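APE1 at 0.75 nM preincubated 15 min at room temperature with compound. Reaction then started with 50 nM double-stranded THF-abasic substrate labelled with TAMRA/BHQ-2, and 525/598 nm fluorescence read kinetically. Activity taken as third-minus-first read difference, normalized to DMSO and NSC13755 controls.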
WRN helicase inh – WRN helicase (human) inhibition. 360,000 tested, 0.46% active. AID 651768. Potency, µM (doses to about 114 µM), for the others: at the top dose activity change, negative = inhibition, most hits filed as inhibitors. WRN helicase unwinding, fluorescent forked duplex, kinetic. Q14191; note: potency is the fitted concentration of half-maximal effect; nearly all actives have a fitted effect of over 55% in size
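WRN at 20 nM final preincubated with compound 15 min at room temperature; reaction started with 100 nM fluorophore/quencher forked duplex oligonucleotide and 2 mM ATP final. Unwinding followed kinetically by red fluorescence (ex 525, em 598 nm).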
BLM helicase inh – blocks DNA unwinding by human BLM helicase; P54132; recombinant BLM DNA unwinding, fluorescence dequenching; Potency, µM (doses to about 56.1 µM), inactives show top-dose activity change, negative = inhibition, most hits filed as inhibitors; 350,000 tested, 0.2% active;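 note: potency is the fitted concentration of half-maximal effect; plate controls were vehicle for no effect and no enzyme for full effect; nearly all actives have a fitted effect of over 35% in size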
PI5P4K alpha inh – PI5P4K alpha (human) kinase inhibition; P48426; PI5P4Kalpha enzyme, ADP-Glo luminescence, 60 min; stronger effect = lower value; max response, %; 330,000 tested, 1.2% active; active = max response of -50% or lower; inconclusive = between -30% and -50%; inactive = -30% or higher; note: value at the top dose of about 77 µM
Target sequence (P48426 whole entry, looked up): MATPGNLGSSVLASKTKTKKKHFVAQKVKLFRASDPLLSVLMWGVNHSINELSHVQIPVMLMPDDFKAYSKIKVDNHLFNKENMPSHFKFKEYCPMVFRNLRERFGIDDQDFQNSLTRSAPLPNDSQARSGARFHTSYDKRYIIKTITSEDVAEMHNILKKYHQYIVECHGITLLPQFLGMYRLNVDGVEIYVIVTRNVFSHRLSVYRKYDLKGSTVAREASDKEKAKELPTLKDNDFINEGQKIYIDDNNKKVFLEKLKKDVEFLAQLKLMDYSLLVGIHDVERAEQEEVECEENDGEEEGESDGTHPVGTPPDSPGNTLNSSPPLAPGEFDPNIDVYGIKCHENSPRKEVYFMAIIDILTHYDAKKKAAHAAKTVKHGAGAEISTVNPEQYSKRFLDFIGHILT
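Controls without substrate or without enzyme flank wells where PI5P4Kalpha converts substrate using 5 microM ATP (final). Incubation lasts 60 minutes at room temperature; ADP formed is read by ADP-Glo luminescence.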
RECQ1 inh-1 – blocks DNA unwinding by human RECQ1. P46063. RECQ1 DNA unwinding, red fluorescence kinetic read. Potency, µM (titrated, usually from 57.3 µM), for the others: top-dose activity, negative = inhibition, usual class: inhibitors. 240,000 tested, 0.54% active. AID 2549;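 note: potency is the fitted concentration of half-maximal effect; plate controls were vehicle for no effect and no enzyme for full effect; nearly all actives have a fitted effect of over 30% in size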
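50 nM RECQ1T1 preincubated 15 min with compound in Tris pH 8.0 buffer with MgCl2, DTT, Tween-20 and 2.5 ug/ml poly(dI-dC); started with 200 nM TAMRA/BHQ-2 forked duplex and 2 mM ATP. Unwinding read as fluorescence (525/598 nm), two reads 2 h apart.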
RECQ1 conf – confirmation of human RECQ1 helicase inhibitors | 610 tested, 28% active | Potency, µM (titrated, usually from 229 µM), without a hit: at the top dose activity change, negative = inhibition, hits mostly inhibitors | shares compounds with RECQ1 inh-1 | RECQ1 helicase DNA unwinding, fluorescence | AID 2708; note: potency is the fitted concentration of half-maximal effect; nearly all actives have a fitted effect of over 45% in size
ADP FP counter – counter-screen for RECQ1 inhibitors: ADP displacement; shares compounds with RECQ1 inh-1; ADP fluorescence polarization displacement counterscreen; Potency, µM (highest dose often 228 µM), without a hit: at the top dose activity change, negative = inhibition, usual class: inhibitors; 530 tested, 27% active; note: potency is the fitted concentration of half-maximal effect; nearly all actives have a fitted effect of over 45% in size
RECQ1 inh-2 – blocks human RECQ1 DNA unwinding. shares compounds with RECQ1 inh-1. recombinant RECQ1 DNA unwinding, red fluorescence. Potency, µM (highest dose often 119 µM), for inactives: at the highest dose activity, negative = inhibition, hits mostly inhibitors. 1,100 tested, 15% active. AID 504841; note: potency is the fitted concentration of half-maximal effect; nearly all actives have a fitted effect of over 50% in size
* hit, by the source's call; i = inactive; ? = inconclusive; · = no result given; [ ] = another dose, or the depositor's remark. Rows were chosen to be rich in hits. Some 1.5% of all compounds tested hit in one or more screens of this group. Unless noted, calls come from the whole dose curve; as a rule, active = well fitted curve in the direction sought with a large enough effect; inconclusive = small, poorly fitted or top-dose-only effect, or another doubt; inactive = no such curve, though single readings can be large; an effect the other way counts as inactive or inconclusive. Unless noted, % is set by controls: 0 for no effect and ±100 for the full control effect.

SMILES	FEN1 inhibitor	APE1 inh	WRN helicase inh	BLM helicase inh	PI5P4K alpha inh	RECQ1 inh-1	RECQ1 inh-2	others
CC/C(=C/c1sc2ccc(C)cc2[n+]1CCCS(=O)(=O)[O-])SC	1%	-10%	-14%	-3%	-6	?	-4%
CCCCn1c(Cl)nc2c1c(=O)n(C)c(=O)n2C	1%	-3%	8%	1%	0	?	-8%
CCOC(=O)C(C)Oc1cccc2c(=O)n(CC(=O)NCc3ccc4c(c3)OCO4)ccc12 (configuration not stated)	-20%	14%	-1%	3%	3	-11%	·	RECQ1 conf=7%;ADP FP counter=?
O=C1CSC(=S)N1c1cccnc1	-13%	6%	-8%[57.1 µM]	-5%	·	32µM*	-2%
CCOC(=O)C1(CC2CC2)CCN(S(=O)(=O)/C=C/c2ccccc2)CC1	-15%	6%	-7%	-5%	3	?	-17%
COc1ccccc1NC(=O)C12CC3CC(C1)CC(c1ccc(C)cc1)(C3)C2	-15%	-2%	5%	-5%	·	32µM*	-14%
O=C(O)c1ccc(CN2C(=O)CSC2=S)cc1	?	?	-16%[57.1 µM]	-2%	·	16µM*	-22%	RECQ1 conf=-1%[114 µM];ADP FP counter=48%[91.9 µM]
N#C/C(=C\c1ccc(O)c(O)c1)C(=O)NCCc1ccccc1	?	7%	7%	·	1	?	·
Cc1ccc(S(=O)(=O)N2CCN(c3nc(-c4cccs4)cc4ccccc34)CC2)cc1	-4%	·	·	·	·	·	·
Cc1nn2c(COc3ccc(NC(=O)C(C)C)cc3)nnc2c2ccccc12	10%	9%	2%	1%	-5	?	-9%
COc1ccc(NC(=O)c2oc3ccccc3c2NC(=O)Cc2cccs2)c(OC)c1	4%	·	·	-1%	·	·	·
CC(C)(C)OC(=O)NS(=O)(=O)NCc1ccco1	-7%	-1%	·	-1%	·	i	·
COc1ccc(-c2cc3nc(-c4ccccc4)cc(N4CCCC(O)C4)n3n2)cc1 (configuration not stated)	-26%	6%	-11%	-12%	5	?	-11%
Cc1cc(N)c2ccccc2[n+]1CCCCCCCCCC[n+]1c(C)cc(N)c2ccccc21	·	?	·	-27%	·	?	·	RECQ1 conf=?;ADP FP counter=22µM*
COc1ccc(-c2nc3cnc(N4CCOCC4)nc3n(-c3ccc(OC)cc3)c2=O)cc1	·	14µM*	·	-16%	·	?	-4%
CC(C)CNC(=O)COC(=O)C1c2ccccc2Oc2ccccc21	1%	-9%	-2%	1%	6	·	·
COc1ccc(CCNC(=O)CSc2ccc(-c3ccco3)nn2)cc1	3%	?	-16%	-18%	-8	35µM*	?
Cn1nnnc1SCCCNCc1ccccc1OCc1ccc(F)cc1	-10%	·	·	7%	·	·	·
CCNc1ccc(Br)cc(C(=O)/C=C/c2ccc3c(c2)OCO3)c1=O	?	?	?	-25%	?	?	?
Cn1c(N)c(C(=O)COC(=O)c2cc(-c3ccccc3)nc3ccccc23)c(=O)n(Cc2ccccc2)c1=O	-13%	-3%	-7%	-7%	22	-2%	·
Cc1ccccc1NS(=O)(=O)c1cc(C(=O)N2CCc3ccccc3C2)ccc1C	-13%	-4%	-9%	-7%	-2	?	-8%
COc1cccc(=O)c2c(C)n(-c3ccc(C(=O)O)cc3)c(C)c12	-36%	?	?	2%	-3	?	?
Cc1ccc(SCc2nc(-c3ccc(C(=O)Nc4cc(C)ccc4C)cc3)oc2C)cc1	16%	·	·	-2%	·	·	·
COc1cc2c(cc1OC)C(C(=O)c1ccc(OC)c(OC)c1O)=NCC2	·	0%	·	-17%	·	9%	·
OC(COc1ccc(Cl)cc1)CN1CCN(c2cccc(Cl)c2)CC1 (configuration not stated)	-3%	10%	11%	-12%	23	35µM*	?
SMILES	FEN1 inhibitor	APE1 inh	WRN helicase inh	BLM helicase inh	PI5P4K alpha inh	RECQ1 inh-1	RECQ1 inh-2	others
COC(=O)C1=CC(C(=O)c2cccs2)=NN(c2ccc(OC)cc2)C1C(=O)OC (configuration not stated)	-27%	-5%	-35%	-12%	19	?	79µM*
COc1cc(Br)c(CCNC(=O)c2ccco2)cc1OC	0%	20%	12%	-2%	2	?	-8%
COc1ccc(OC)c(-c2csc(NC(=O)Cn3[nH]c(=O)c4ccccc4c3=O)n2)c1	48%	-4%	-13%[11.6 µM]	-11%	3	28µM*	?
CC(=O)NC(=S)Nc1ccc(NC(=S)NC(=O)/C=C/c2ccco2)cc1	-2%	?	3%[11.6 µM]	-29%	-17	?	-19%
COc1ccc(CCNC(=O)c2ccc3c(c2)N(Cc2ccc(F)cc2)C(=O)c2ccccc2S3(=O)=O)cc1OC	-1%	·	·	-5%	·	·	·
C=CCn1c(O)c(N=NC(=O)CNC(=O)/C=C/c2ccco2)c2ccccc21	?	?	?	?	·	?	?
Cc1ccc(-c2nc3cc(Cl)ccc3o2)cc1NC(=O)COc1ccccc1C	-26%	·	·	·	·	·	·
Cc1ccc(C)n1-c1ccc(N2CCOCC2)nc1	5%	-4%	-5%	-12%	·	?	-8%
COc1ccc(NC(=O)c2c(NCc3cccs3)sc3c2CCCCC3)cc1	-4%	·	·	-9%	·	·	·
CCN1CCc2nc3sc(C(=O)c4ccccc4)c(N)c3cc2C1	-15%	·	·	-12%	·	·	·
C[C@H]1Cc2c(-c3ccccc3)nc3c(c2CO1)CN(C(=O)C1CCCCC1)CC3	·	-2%[12.4 µM]	·	-1%[12.4 µM]	·	i[11.5 µM]	·
CC(C)[C@H](NS(=O)(=O)c1ccc2c(c1)OCCO2)C(=O)OCC(=O)Nc1cc(Cl)ccc1Cl	8%	10%	-26%	-6%	-8	50µM*	-16%
CCOC(=O)c1c(-c2ccc(C)o2)csc1NC(=O)CSc1nncs1	-5%	?	-16%	2%	·	1.8µM*	·	RECQ1 conf=15%[114 µM];ADP FP counter=187%[91.9 µM]
COc1ccccc1C1CC(=O)Oc2cc3c(cc21)OCO3 (configuration not stated)	·	32µM*	·	-30%[75.6 µM]	·	35µM*	28µM*
CCOc1cccc(=O)c2c(C)n(-c3ccc(C(=O)O)cc3)c(C)c12	?	?	?	33%	-17	?	?
